# Reference: the supplement of paper PMC8728848
# The entries come from a sample that favours the strongest signals as a whole.
# Columns and labels:
# Experiment in all cases: glycan array binding signal (z-score within array); higher = stronger binding
# Details in all cases: glycan notation: IUPAC condensed, linker removed
# [1] = biological target: Fuc(a1-2)Gal(b1-4)Glc6S
# In short: (§1)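 Columns mapping to the same glycan were averaged after glycan names were converted to IUPAC-condensed notation. The data come from 3228 arrays in the Consortium for Functional Glycomics database, limited to those with an available protein sequence. Binding is reported as a within-array Z-score averaged across arrays of one protein sequence and across linkers.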
# [2] = biological target: Fuc(a1-2)Gal(b1-4)GlcNAc(b1-2)Man
# In short: as §1
# [3] = biological target: Fuc(a1-2)Gal(b1-4)GlcNAc(b1-2)Man(a1-3)[Fuc(a1-2)Gal(b1-4)GlcNAc(b1-2)Man(a1-6)]Man(b1-4)GlcNAc(b1-4)[Fuc(a1-6)]GlcNAc
# In short: as §1
# [4] = biological target: Fuc(a1-2)[Gal(a1-3)]Gal(b1-3)GlcNAc(b1-2)Man(a1-3)[Fuc(a1-2)[Gal(a1-3)]Gal(b1-3)GlcNAc(b1-2)Man(a1-6)]Man(b1-4)GlcNAc(b1-4)GlcNAc
# In short: as §1
# [5] = biological target: Fuc(a1-2)[GalNAc(a1-3)]Gal(b1-4)GlcNAc
# In short: as §1
# [6] = biological target: Fuc(a1-2)[GalNAc(a1-3)]Gal(b1-4)GlcNAc(b1-3)Gal(b1-4)GlcNAc(b1-3)Gal(b1-4)GlcNAc
# In short: as §1
# [7] = biological target: Gal(a1-3)Gal(b1-3)GlcNAc
# In short: as §1
# [8] = biological target: Gal(a1-3)Gal(b1-3)GlcNAc(b1-3)GalNAc
# In short: as §1
# [9] = biological target: Gal(a1-3)Gal(b1-4)GlcNAc(b1-2)Man(a1-3)[Gal(a1-3)Gal(b1-4)GlcNAc(b1-2)Man(a1-6)]Man(b1-4)GlcNAc(b1-4)GlcNAc
# In short: as §1
# [10] = biological target: Gal(a1-3)Gal(b1-4)[Fuc(a1-3)]GlcNAc(b1-2)Man(a1-3)[Gal(a1-3)Gal(b1-4)[Fuc(a1-3)]GlcNAc(b1-2)Man(a1-6)]Man(b1-4)GlcNAc(b1-4)GlcNAc
# In short: as §1
# [11] = biological target: Gal(a1-3)[Gal(a1-4)]Gal(b1-4)GlcNAc
# In short: as §1
# [12] = biological target: Gal(a1-4)Gal(b1-4)GlcNAc(b1-2)Man(a1-3)[Gal(a1-4)Gal(b1-4)GlcNAc(b1-2)Man(a1-6)]Man(b1-4)GlcNAc(b1-4)GlcNAc
# In short: as §1
# [13] = biological target: Gal(b1-2)Gal
# In short: as §1
# [14] = biological target: Gal(b1-3)GalNAc(b1-4)Gal(b1-4)Glc
# In short: as §1
# [15] = biological target: Gal(b1-3)GlcNAc
# In short: as §1
# [16] = biological target: Gal(b1-3)GlcNAc(b1-3)Gal(b1-4)GlcNAc(b1-2)[Gal(b1-3)GlcNAc(b1-3)Gal(b1-4)GlcNAc(b1-6)]Man(a1-6)[Gal(b1-3)GlcNAc(b1-3)Gal(b1-4)GlcNAc(b1-2)Man(a1-3)]Man(b1-4)GlcNAc(b1-4)[Fuc(a1-6)]GlcNAc
# In short: as §1
# [17] = biological target: Gal(b1-3)GlcNAc(b1-3)Gal(b1-4)[Fuc(a1-3)]GlcNAc
# In short: as §1
# [18] = biological target: Gal(b1-4)GlcNAc
# In short: as §1
# [19] = biological target: Gal(b1-4)GlcNAc(b1-3)Gal(b1-3)GlcNAc
# In short: as §1
# [20] = biological target: Gal(b1-4)GlcNAc(b1-3)Gal(b1-4)Glc
# In short: as §1
# [21] = biological target: Gal(b1-4)GlcNAc(b1-3)Gal(b1-4)GlcNAc(b1-3)Gal(b1-4)GlcNAc(b1-3)Gal(b1-4)GlcNAc(b1-2)Man(a1-3)[Gal(b1-4)GlcNAc(b1-3)Gal(b1-4)GlcNAc(b1-3)Gal(b1-4)GlcNAc(b1-3)Gal(b1-4)GlcNAc(b1-2)Man(a1-6)]Man(b1-4)GlcNAc(b1-4)GlcNAc
# In short: as §1
# [22] = biological target: Gal(b1-4)GlcNAc(b1-3)Gal(b1-4)GlcNAc(b1-3)GalNAc
# In short: as §1
# [23] = biological target: Gal(b1-4)GlcNAc(b1-3)[Gal(b1-4)GlcNAc(b1-6)]Gal(b1-4)GlcNAc
# In short: as §1
# [24] = biological target: Gal(b1-4)GlcNAc(b1-6)GalNAc
# In short: as §1
# [25] = biological target: GalNAc(a1-3)GalNAc(b1-3)Gal(a1-4)Gal(b1-4)GlcNAc
# In short: as §1
# [26] = biological target: GalNAc(b1-3)Gal(a1-4)Gal(b1-4)GlcNAc
# In short: as §1
# [27] = biological target: GalNAc(b1-4)Gal(b1-4)Glc
# In short: as §1
# [28] = biological target: GalNAc6S(b1-4)GlcNAc
# In short: as §1
# [29] = biological target: GlcNAc(a1-3)Gal(b1-4)GlcNAc
# In short: as §1
# [30] = biological target: GlcNAc(b1-2)Gal(b1-3)GalNAc
# In short: as §1
# [31] = biological target: GlcNAc(b1-3)Gal(b1-4)GlcNAc(b1-3)Gal(b1-4)GlcNAc(b1-3)Gal(b1-4)GlcNAc(b1-3)Gal(b1-4)GlcNAc(b1-2)Man(a1-3)[GlcNAc(b1-3)Gal(b1-4)GlcNAc(b1-3)Gal(b1-4)GlcNAc(b1-3)Gal(b1-4)GlcNAc(b1-3)Gal(b1-4)GlcNAc(b1-2)Man(a1-6)]Man(b1-4)GlcNAc(b1-4)GlcNAc
# In short: as §1
# [32] = biological target: GlcNAc(b1-3)Gal(b1-4)GlcNAc(b1-3)Gal(b1-4)GlcNAc(b1-3)GalNAc
# In short: as §1
# [33] = biological target: GlcNAc(b1-4)Gal(b1-4)GlcNAc
# In short: as §1
# [34] = biological target: GlcNAc(b1-4)GlcNAc(b1-4)GlcNAc(b1-4)GlcNAc(b1-4)GlcNAc
# In short: as §1
# [35] = biological target: Man(a1-3)[Man(a1-6)]Man(a1-6)[Man(a1-3)]Man(b1-4)GlcNAc(b1-4)GlcNAc
# In short: as §1
# [36] = biological target: Neu5Ac(a2-3)Gal(b1-3)GalNAc
# In short: as §1
# [37] = biological target: Neu5Ac(a2-3)Gal(b1-3)GlcNAc(b1-2)Man(a1-3)[GlcNAc(b1-4)][Neu5Ac(a2-3)Gal(b1-3)GlcNAc(b1-2)Man(a1-6)]Man(b1-4)GlcNAc(b1-4)GlcNAc
# In short: as §1
# [38] = biological target: Neu5Ac(a2-3)Gal(b1-3)[Fuc(a1-4)]GlcNAc(b1-3)Gal(b1-3)[Fuc(a1-4)]GlcNAc
# In short: as §1
# [39] = biological target: Neu5Ac(a2-3)Gal(b1-4)GlcNAc(b1-2)Man
# In short: as §1
# [40] = biological target: Neu5Ac(a2-3)Gal(b1-4)GlcNAc(b1-3)Gal(b1-4)GlcNAc(b1-3)Gal(b1-4)GlcNAc(b1-2)Man(a1-3)[Neu5Ac(a2-3)Gal(b1-4)GlcNAc(b1-3)Gal(b1-4)GlcNAc(b1-3)Gal(b1-4)GlcNAc(b1-2)Man(a1-6)]GalNAc
# In short: as §1
# [41] = biological target: Neu5Ac(a2-3)Gal(b1-4)GlcNAc(b1-6)GalNAc
# In short: as §1
# [42] = biological target: Neu5Ac(a2-3)Gal(b1-4)GlcNAc6S
# In short: as §1
# [43] = biological target: Neu5Ac(a2-3)Gal(b1-4)[Fuc(a1-3)]GlcNAc(b1-6)[Gal(b1-3)]GalNAc
# In short: as §1
# [44] = biological target: Neu5Ac(a2-3)Gal(b1-4)[Fuc(a1-3)]GlcNAc(b1-6)[Neu5Ac(a2-3)Gal(b1-3)]GalNAc
# In short: as §1
# [45] = biological target: Neu5Ac(a2-3)[GalNAc(b1-4)]Gal(b1-4)GlcNAc(b1-3)GalNAc
# In short: as §1
# [46] = biological target: Neu5Ac(a2-6)Gal(b1-4)GlcNAc(b1-2)Man(a1-3)[GlcNAc(b1-4)][Neu5Ac(a2-6)Gal(b1-4)GlcNAc(b1-2)Man(a1-6)]Man(b1-4)GlcNAc(b1-4)GlcNAc
# In short: as §1
# [47] = biological target: Neu5Ac(a2-6)Gal(b1-4)GlcNAc(b1-3)Gal(b1-4)GlcNAc(b1-2)Man(a1-3)[Neu5Ac(a2-6)Gal(b1-4)GlcNAc(b1-3)Gal(b1-4)GlcNAc(b1-2)Man(a1-6)]GalNAc
# In short: as §1
# [48] = biological target: Neu5Ac(a2-6)Gal(b1-4)GlcNAc(b1-3)Gal(b1-4)GlcNAc(b1-3)GalNAc
# In short: as §1
# [49] = biological target: Neu5Ac(a2-6)GalNAc(b1-4)GlcNAc
# In short: as §1
# [50] = biological target: Neu5Ac(a2-8)Neu5Gc(a2-3)Gal(b1-4)GlcNAc
# In short: as §1
binder,measurement,setting,value
PV12658A-bvu-496-32-496 (Bacteroides vulgatus) (protein) DLDGAITTPAAVELALNGIYYSLPGNGFNVIFPTVSGSFKAGTMWRQEIVSAGNAVYYSERMLPTLSFSDATEWDADYAVIKNANFLETACNRMSDGEFSGNRRAEVLGEIAYLRALAYFNILVRYCEFWDMNSEYGVVMRNEAPSVSNALKARSSVADSYQYILDQLEIAIEKAPDWKKLSQASKEAAKALKARVLLYAGKYTEAVAAVNDAIDTNSPLPEANYGDVFDKFSTTKEILFARVFDQKDATNTSTRQQCYGNSPTKKQGYWGPTNEYVELVGDDPRADAIFSKVDSLMDSRSSAVAYNLKSVKKLLNDANDMPVIFSRVSELYLIKAEALYRSGASISEAYAPIRKLRERAGAEIILPANNEELETAIFNEWMLELSFENWHEWFAMIRFAGYTEKPDFTRLLALNKTLREALEKEYEKSEAQGDNYYQRIIDRRIDAIPSSEISSNLECKQNPGY,glycan array binding signal (z-score),[1],-0.163
same,glycan array binding signal (z-score),[2],-0.199
same,glycan array binding signal (z-score),[3],0.201
same,glycan array binding signal (z-score),[4],3.63
same,glycan array binding signal (z-score),[5],-0.36
same,glycan array binding signal (z-score),[6],0.133
same,glycan array binding signal (z-score),[7],3.81
same,glycan array binding signal (z-score),[8],-0.252
same,glycan array binding signal (z-score),[9],4.55
same,glycan array binding signal (z-score),[10],0.883
same,glycan array binding signal (z-score),[11],1.73
same,glycan array binding signal (z-score),[12],7.57
same,glycan array binding signal (z-score),[13],-0.301
same,glycan array binding signal (z-score),[14],0.963
same,glycan array binding signal (z-score),[15],-0.316
same,glycan array binding signal (z-score),[16],6.34
same,glycan array binding signal (z-score),[17],-0.533
same,glycan array binding signal (z-score),[18],-0.258
same,glycan array binding signal (z-score),[19],-0.494
same,glycan array binding signal (z-score),[20],-0.266
same,glycan array binding signal (z-score),[21],5.64
same,glycan array binding signal (z-score),[22],3.98
same,glycan array binding signal (z-score),[23],0.41
same,glycan array binding signal (z-score),[24],-0.393
same,glycan array binding signal (z-score),[25],-0.573
same,glycan array binding signal (z-score),[26],-0.363
same,glycan array binding signal (z-score),[27],-0.027
same,glycan array binding signal (z-score),[28],-0.216
same,glycan array binding signal (z-score),[29],-0.069
same,glycan array binding signal (z-score),[30],-0.342
same,glycan array binding signal (z-score),[31],0.265
same,glycan array binding signal (z-score),[32],0.161
same,glycan array binding signal (z-score),[33],-0.358
same,glycan array binding signal (z-score),[34],-0.447
same,glycan array binding signal (z-score),[35],0.012
same,glycan array binding signal (z-score),[36],-0.233
same,glycan array binding signal (z-score),[37],-0.433
same,glycan array binding signal (z-score),[38],-0.275
same,glycan array binding signal (z-score),[39],-0.265
same,glycan array binding signal (z-score),[40],7.6
same,glycan array binding signal (z-score),[41],-0.479
same,glycan array binding signal (z-score),[42],-0.525
same,glycan array binding signal (z-score),[43],4.21
same,glycan array binding signal (z-score),[44],-0.336
same,glycan array binding signal (z-score),[45],-0.198
same,glycan array binding signal (z-score),[46],-0.152
same,glycan array binding signal (z-score),[47],10.6
same,glycan array binding signal (z-score),[48],-0.476
same,glycan array binding signal (z-score),[49],-0.163
same,glycan array binding signal (z-score),[50],5.59
